Whole data set: some 35,000 sequences, median “fluorescence intensity (a.u.)” near 10,000, cut for the highest 2% near 52,000. The entries come from a sample that favours the highest values as a whole.
Biological target: T1, OsWOX13 (Oryza sativa, UniProt Q5QMM3 1-267)
T1 sequence: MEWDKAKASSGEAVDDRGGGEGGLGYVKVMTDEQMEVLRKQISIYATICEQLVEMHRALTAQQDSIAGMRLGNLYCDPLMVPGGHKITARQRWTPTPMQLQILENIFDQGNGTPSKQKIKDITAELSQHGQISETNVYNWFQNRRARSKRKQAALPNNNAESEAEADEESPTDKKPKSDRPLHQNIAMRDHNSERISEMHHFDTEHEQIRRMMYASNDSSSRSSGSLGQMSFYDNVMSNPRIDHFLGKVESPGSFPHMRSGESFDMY
Experiment: protein-binding microarray (RPBM); PBS, 2% BSA, 51.3 ng/ul salmon testes DNA, 50 uM zinc acetate, 200 nM TF, 25 C, 1 h; high values mean tight binding
Conditions: protein: recombinant; tags: N-terminal polyhistidine and DsRed monomer fusion (pET32a); label: CyDye5-dUTP incorporated in the synthesized complementary strand; 3' TTTTT single-stranded linker to array surface; dsDNA, one strand shown
Method in brief: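 The binding signal is fluorescence intensity per array feature (arbitrary units). Readings came from an Axon 4000B scanner after a washed, 2% BSA-blocked, double-stranded custom Agilent array had been incubated for 1 h at 25 °C with 200 nM protein and 50 µM zinc acetate. The protein was a Ni–NTA-purified transcription factor fused N-terminally to polyhistidine and DsRed, expressed in E. coli BL21-CodonPlus.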

Sequence	binding signal
TCAATCAATCAATTAATTAGTAATTCAAAGTACTAAACACCGGAGTCACCTAGTGCAG	40200 fluorescence intensity (a.u.)
TCAATAAATCATAAAACAAATTTATTAAGCCTAATTAATCCGGAGTCACCTAGTGCAG	14000 fluorescence intensity (a.u.)
CAGGACTAATTGGGGTTGCAAACTGGGACTACAAACTACTCGGAGTCACCTAGTGCAG	28300 fluorescence intensity (a.u.)
TGTGTTAAACTATATAATTTTCTCTAAAACATAATGGTACCGGAGTCACCTAGTGCAG	3720 fluorescence intensity (a.u.)
TATATGGATTAACAGATAATTAGCAGCGGGGTTAGCAAAACGGAGTCACCTAGTGCAG	21000 fluorescence intensity (a.u.)
ATATAAATTGACTATTAAATATATTGACTATATGTAAATTCGGAGTCACCTAGTGCAG	25600 fluorescence intensity (a.u.)
TCTAAATTTAACTTGCATCACATTAGTTCTGGAAAGAGCACGGAGTCACCTAGTGCAG	12200 fluorescence intensity (a.u.)
AAAATAAATTGACAACATTCGTACAATATATATAAATATCCGGAGTCACCTAGTGCAG	25900 fluorescence intensity (a.u.)
AACACAGGCTGATGAATGATGATTGAATGAACAGAGACAACGGAGTCACCTAGTGCAG	22900 fluorescence intensity (a.u.)
CATGATTTTACTTTCTTTTCAGGTCTTAGGAGTGAGCTTCCGGAGTCACCTAGTGCAG	9930 fluorescence intensity (a.u.)
CGTTTTGATGGATGGCTCAGATCGGTTCCGAATCGATCAACGGAGTCACCTAGTGCAG	5120 fluorescence intensity (a.u.)
TTGGGTGGCAATTATTAATCAGTCATGTCATTCAACTAGACGGAGTCACCTAGTGCAG	11700 fluorescence intensity (a.u.)
AATAATTTGCCAATACCAACATTTTACTATAAATACTTATCGGAGTCACCTAGTGCAG	5410 fluorescence intensity (a.u.)
ATGTGTCAATTAATTATTTGCCACTCGCTGTCTATGACATCGGAGTCACCTAGTGCAG	28300 fluorescence intensity (a.u.)
TCTAATTGGCTTACTTAATATGATTCGATCCTACAACCTCCGGAGTCACCTAGTGCAG	53700 fluorescence intensity (a.u.)
AAATAAATTAATATAACTTATAAAGCAGCTTTTGTATAATCGGAGTCACCTAGTGCAG	13600 fluorescence intensity (a.u.)
TCGAAAGTAATTAGTACTAGATTGATTGTCAGTTCAGTCTCGGAGTCACCTAGTGCAG	53100 fluorescence intensity (a.u.)
TAAGCCTAATTAATTTGTCATTAGCAAATGTTTACTATAGCGGAGTCACCTAGTGCAG	30300 fluorescence intensity (a.u.)
TAATAATTATAATTAATTACCGGAGTTACTTATTCTAAACCGGAGTCACCTAGTGCAG	60400 fluorescence intensity (a.u.)
AGTAATAAATTGATTGTATGTTATCTGGTGGTCTGAAACTCGGAGTCACCTAGTGCAG	57400 fluorescence intensity (a.u.)
CAGTTATGTGATTGGACTATAAATACGATATATGTTGTGTCGGAGTCACCTAGTGCAG	28700 fluorescence intensity (a.u.)
ACTACTAAGTTAATTGCATTTTACTTCTCTCTCAATCTCGCGGAGTCACCTAGTGCAG	10000 fluorescence intensity (a.u.)
AATCATTTTCAGTTACAAATTAAATGGTGTTTCAATAGCTCGGAGTCACCTAGTGCAG	6090 fluorescence intensity (a.u.)

From publication PMC7819943, “Rice protein-binding microarrays: a tool to detect cis-acting elements near promoter regions in rice”
